Results as given in PubChem BioAssay AID602253 (Broad Institute, 2012).
Measured potencies and affinities stand elsewhere. Active and inactive are the calls of the source.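 The calls were made as follows: active = compounds lowering polarization whose fitted half-maximal concentration is at most twice their top tested dose; inconclusive = flat curve with 30 to 70 percent inhibition, or poor fit; inactive = the rest.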

target: Golgi-associated PDZ and coiled-coil motif-containing protein (Homo sapiens) (UniProt Q9HD26); assay: CAL PDZ domain peptide-binding inhibitors, dose response, biochemical, fluorescence polarization, Cer-tagged CAL PDZ, dry powder (AID 602253); settings: Purified CAL PDZ, TMR-peptide fluorescence polarization, 1 h; series mostly up to 35 µM

outcome, inactive:
O=C(O)CSc1cc(NS(=O)(=O)c2ccc(Br)cc2)c2ccccc2c1O
O=S(=O)(Nc1ccc(O)c2ccccc12)c1ccccc1
O=S(=O)(Nc1cc(Sc2ccccc2)c(O)c2ccccc12)c1ccc(Cl)cc1
O=C(O)CSc1cc(NS(=O)(=O)c2ccc(Cl)cc2)c2ccccc2c1O
COc1ccc(S(=O)(=O)Nc2cc(SCC(=O)O)c(O)c3ccccc23)cc1
CCOc1ccc(S(=O)(=O)Nc2cc(SCC(=O)O)c(O)c3ccccc23)cc1
